The values below come from PubChem BioAssay (NCI).

Molecules are shown by their SMILES. Values joined by “and” are separate entries in the source; they are usually repeats but may differ in a detail not shown here. Equal values may be shown once. This is part of a sample that, as a whole, favours compounds with a hit. Of some 83,000 tested, about 20% had one in any assay.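 Negative percent growth values reflect cell death: -40 means 40% of the cells present at the start died, and -100 means all died.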 Values without a mark were called inactive. Active and inactive are the calls of the source. How the source made its calls: active means growth percent below 10; inactive means the rest.

Holding throughout (assay): NCI-60 one-dose screen, 48 h (100 = growth as untreated, 0 = no growth, -100 = all killed)
What all share (details): 10 µM unless noted

Assay [1] relates to SR leukemia.
In assay [2] the test system is RPMI-8226 leukemia.
Assay [3] concerns OVCAR-8 ovarian.
Assay [4] has as its system OVCAR-5 ovarian.
The test system of assay [5] is OVCAR-4 ovarian.
Assay [6] has as its system SK-OV-3 ovarian.
Assay [7] relates to IGROV1 ovarian.
For assay [8], the system named is OVCAR-3 ovarian.
The test system of assay [9] is HS 578T breast.
The subject of assay [10] is NCI/ADR-RES ovarian.

For `C[C@]12CCc3c(ccc4cc(O)ccc34)[C@@H]1C[C@H](O)[C@@H]2O`, the growth in assay [1] was 110%; in [2], 97.1%; in assay [3] it was 94%; in [4], 104%; in [5], 106%; in assay [6] it was 106%. For the same molecule, the growth in assay [7] was 103%; in [8] it was 96.7%; in assay [9], 84.9%; in assay [10], 96%.
Take `Cc1ccc(-c2nc([P+](c3ccccc3)(c3ccccc3)c3ccccc3)c(Nc3ccccc3)o2)cc1`: the growth in [1] is -27.1% (active); in assay [2] it was -50.4% (active); in [3], -21.5% (active); in [4], 8.46% (active); in assay [5], -5.24% (active); in [6], -9.23% (active). The growth in assay [7] was 15%; in assay [8], -12.1% (active); in [9] it was -31.1% (active); in assay [10] it was -3.38% (active).
In the case of `Cc1nc(-n2[nH]c(=O)ccc2=O)sc1N=Nc1ccccc1`, the growth in [1] is 105%; in assay [2], 100%; in [3], 103%; in [4] it was 100%; in [5] it was 104%; in assay [6], 103%. Further, the growth in assay [7] is 95.5%; in assay [8] it was 114%; in [9], 95.5%; in assay [10] it was 108%.
As for `CCOC(=O)C(=Cc1ccc(C#N)cc1)C(=O)OCC`, the growth was 0.158% (active) in assay [1]; -1.68% (active) in assay [2]; 34.5% in assay [3]; 30.8% in assay [4]; 53.9% in [5]; 84.9% in assay [6]. The growth in [7] is 32.7%; in assay [8], 17%; in assay [9], 78.5%; in [10] it was 20.3%.
With `CCOC(=O)C1=C(C)N=C2SC=C(c3ccc(F)cc3)N2[C@H]1c1cn(-c2ccccc2)nc1-c1ccc(Cl)cc1`, the growth in [1] was 88%; in assay [2], 88.4%; in [3] it was 92%; in assay [4], 91.9%; in assay [5], 102%; in assay [6], 87.8%. In addition, the growth was 96.7% in assay [7], 114% in assay [8], 101% in assay [9] and 105% in assay [10].
Take `Nc1nc(N)c2c(n1)NC(c1ccc(Cl)cc1)CC(c1cccc(Nc3ccncc3)c1)=N2` (stereo not given): the growth was 8.66% (active) in assay [1]; 55.9% in [2]; 39% in [3]; 90.4% in assay [4]; 73.8% in [5]; 84.2% in assay [6]. Also, the growth in [7] was 41.6%; in [8] it was 82.3%; in assay [9] it was 77.9%; in assay [10] it was 100%.
Turning to `Cc1ccccc1SSc1ccccc1C`, the growth in assay [1] was 65.4%; in assay [2], 98.5%; in assay [3], 84.1%; in [4], 75.5%; in assay [5], 94.5%; in assay [6] it was 96.9%. Further, the growth is 84.6% in assay [7], 120% in [8], 97.7% in assay [9] and 86.4% in [10].
Take `O=[N+]([O-])c1cc(C(F)(F)F)ccc1Sc1ccc(C(F)(F)F)cc1[N+](=O)[O-]`: the growth is 7.21% (active) in assay [1]; 34.2% in assay [2]; 85.7% in [3]; 132% in [4]; 44.6% in [5]; 56% in assay [6]. Besides, the growth was 77.7% in assay [7], 92.3% in [8], 66.3% in [9] and 82.5% in [10].
In the case of `Brc1ccc(/C=C(/C2=NCCN2)n2ccc3ccccc32)cc1`, the growth was 30.4% in assay [1]; 86.1% in assay [2]; 72.3% in [3]; 72.9% in assay [4]; 67.7% in assay [5]; 82% in [6]. For the same molecule, the growth in assay [7] is 60.7%; in assay [8] it was 77.6%; in assay [9], 78.2%; in [10] it was 65.9%.
In the case of `O/N=C(/c1ccccc1)c1ccc2c3c(cccc13)CC2`, the growth in [1] is 67% and 66.6%; in assay [2], 75.2% and 70.4%; in assay [3] it was 87.7%; in assay [4], 97.7% and 95.4%; in [5], 83.9% and 77.1%; in assay [6], 99.3% and 97.4%. Also, the growth in [7] is 97.8% and 98%; in assay [8], 99.4% and 93.3%; in assay [9], 94.4% and 90.2%; in assay [10], 92.8% and 88.6%.
`CON1CCC[C@]2(C)[C@H]3CC[C@@H]4[C@H]5[C@@H](O)C(C)(C)CC[C@]5(CO)CC[C@@]4(C)[C@]3(C)CC[C@H]2C1(C)C`: the growth was 88.4% in assay [1]; 89.1% in assay [2]; 95.2% in [3]; 102% in [4]; 100% in assay [5]; 90.1% in [6]. The growth was 103% in [7], 104% in assay [8], 108% in assay [9] and 111% in [10].
Take `COc1cc(-c2nn(-c3cccc(NC(=O)CCN4CCN(C)CC4)c3)cc2-c2ccncc2)ccc1Cl`: the growth in [1] was -43.5% (active); in [2] it was 4.86% (active); in assay [3], 35.1%; in [4] it was 67.9%; in assay [5], 59.7%; in assay [6], 23.1%. Also, the growth in [7] was 49.7%; in assay [8] it was 2.81% (active); in assay [9], -0.227% (active); in [10], 39.9%.
